# Where “and” joins values, the source holds several entries; their conditions need not be identical. Equal entries are not always repeated. Results filed as inconclusive are left out. Calls of active or inactive are those of the source. Calls come from the whole dose curve; as a rule, active = well fitted curve in the direction sought with a large enough effect in the repeat runs; inconclusive = weak or mixed curves; inactive = no such curve, though single readings can be large; an effect the other way counts as inactive or inconclusive.
# Assay: qHTS assay for identifying genotoxic compounds that show differential cytotoxicity against isogenic chicken DT40 cell lines with known DNA damage response pathways - Rev3 mutant cell line (AID 743014); note: nearly all actives have a fitted effect of over 55% in size
# Conditions: chicken DT40 Rev3-/- viability, CellTiter-Glo, 40 h; series mostly up to 68.4 µM; activity, negative = cytotoxicity: at the top concentration
# % is set by controls: 0 for no effect and ±100 for the full control effect; potency is the fitted concentration of half-maximal effect.
Structure (SMILES),"activity, negative = cytotoxicity",Potency
O=C1OC(CN2CCOCC2)CN1/N=C/c1ccc([N+](=O)[O-])o1 (centres undefined),-30.4% [at 31.4 µM] (inactive),
C=CC(=O)OCCOCCOC(=O)C=C,,6.14 µM (active)
CC(COCCO)OCCO (centres undefined),-4.37% (inactive),
Cc1cccc(C)c1NC(=O)CN(CC(=O)O)CC(=O)O,14.8% (inactive),
CN(Cc1ccc(C(C)(C)C)cc1)Cc1cccc2ccccc12,,inactive
CCCCC(CC)COC(=O)COc1ccc(Cl)cc1Cl (centres undefined),0.061% [at 95 µM] (inactive),
CNC(=O)CN(CCN(CCN(CC(=O)[O-])CC(=O)NC)CC(=O)[O-])CC(=O)[O-].O.[Gd+3],,inactive
c1ccc(CNCCNCc2ccccc2)cc1,-14.8% (inactive),
OCc1cc(C(O)CNCCCCCCOCCCCc2ccccc2)ccc1O (centres undefined),,5.96 µM (active) and 4.73 µM (active)
CCC(C)c1cc(C(C)(C)C)c(O)c(C(C)(C)C)c1 (centres undefined),0.872% (inactive),
C[C@@H]1C[C@H]2O[C@@]3(O[C@@H]2C(C)(C)O)[C@H](O)[C@@]2(C)[C@@H]4CC[C@H]5C(C)(C)[C@@H](O[C@@H]6OC[C@@H](O)[C@H](O)[C@H]6O)CC[C@@]56C[C@@]46CC[C@]2(C)[C@@H]13,-9.15% (inactive),
COc1ccc(S(=O)(=O)N2C(=O)[C@@](c3ccccc3OC)(N3C[C@H](O)C[C@H]3C(=O)N(C)C)c3cc(Cl)ccc32)c(OC)c1,,61.1 µM (active)
CC1=CC[C@H](C(C)C)C=C1,,68.6 µM (active)
CCCCCCCCCCCc1ccccc1,,60.3 µM (active)
CC(C)CC(=O)C1C(=O)c2ccccc2C1=O,6.32% (inactive),
N=c1ccn2c(n1)O[C@H]1[C@H](O)[C@@H](CO)O[C@H]12,,237 nM (active) and 137 nM (active)
CCOC(=O)NCCOc1ccc(Oc2ccccc2)cc1,,68.6 µM (active)
Nc1ccccc1S(=O)(=O)c1ccccc1,-10.3% (inactive),
CC(C)=CCC/C(C)=C/CC/C(C)=C/CO,,54.5 µM (active)

Structure (SMILES),"activity, negative = cytotoxicity",Potency
CCN(CC)CCOC(=O)C(c1ccccc1)C1CCCCC1 (centres undefined),,10.6 µM (active)
CCCCO,,inactive
O=C(O)C(S)C(S)C(=O)O (centres undefined),-0.023% (inactive),
COc1cc(Cl)ccc1Oc1ccc(Cl)cc1Cl,-16.3% (inactive),
COC(C)(C)CCO,-3.19% (inactive),
C=C(C)C(=O)OCCO,-8.02% [at 95 µM] (inactive),
CCCCCCCCCCCCCCCCOS(=O)(=O)O,-1.34% (inactive),
C/C=C/C=C/CO,,61.1 µM (active)
CN1CCN(C(c2ccccc2)c2ccccc2)CC1,-18.5% [at 31.4 µM] (inactive),
CCCOC(C(=O)OC1CCN(C)CC1)(c1ccccc1)c1ccccc1,,7.5 µM (active)
NCC(=O)O,-3.12% (inactive),
CCCCc1nc2cccnc2n1Cc1ccc(-c2ccccc2-c2nnn[nH]2)cc1,-5.7% (inactive),
C=CC(=O)OCCOc1ccccc1,,61.1 µM (active)
O=C(OCCCCCCOC(=O)c1ccccc1)c1ccccc1,,61.1 µM (active)
Cc1nn(C)c(Oc2ccccc2)c1/C=N/OCc1ccc(C(=O)OC(C)(C)C)cc1,,0.0024 µM (active)
Nc1ncn([C@H]2C[C@H](O)[C@@H](CO)O2)c(=O)n1,,0.106 µM (active)
COc1ccc(C(=O)Nc2nc3ccccc3c(NCc3ccccc3)c2C#N)cc1,,38.6 µM (active)
O=[N+]([O-])c1cccc(S(=O)(=O)O)c1,15.4% [at 95 µM] (inactive),

# Assay: qHTS assay for identifying genotoxic compounds that show differential cytotoxicity against isogenic chicken DT40 cell lines with known DNA damage response pathways - Rad54/Ku70 mutant cell line (AID 743015); note: nearly all actives have a fitted effect of over 60% in size
# Conditions: DT40 Rad54/Ku70 mutant viability, CellTiter-Glo, 40 h; series mostly up to 66.8 µM; activity change, negative = cytotoxicity: at the top concentration
Structure (SMILES),Potency,"activity change, negative = cytotoxicity"
C=CC(=O)OCCOCCOC(=O)C=C,9.73 µM (active),
CN(Cc1ccc(C(C)(C)C)cc1)Cc1cccc2ccccc12,,-2.04% (inactive)
OCc1cc(C(O)CNCCCCCCOCCCCc2ccccc2)ccc1O (centres undefined),5.31 µM (active) and 3.35 µM (active),
COc1ccc(S(=O)(=O)N2C(=O)[C@@](c3ccccc3OC)(N3C[C@H](O)C[C@H]3C(=O)N(C)C)c3cc(Cl)ccc32)c(OC)c1,48.6 µM (active),
CC1=CC[C@H](C(C)C)C=C1,61.1 µM (active),
CCOC(=O)NCCOc1ccc(Oc2ccccc2)cc1,61.1 µM (active),
CC(C)=CCC/C(C)=C/CC/C(C)=C/CO,30.6 µM (active),
CN1CCN(C(c2ccccc2)c2ccccc2)CC1,,-8.27% [at 30.7 µM] (inactive)
CCCOC(C(=O)OC1CCN(C)CC1)(c1ccccc1)c1ccccc1,11.9 µM (active),
O=C(OCCCCCCOC(=O)c1ccccc1)c1ccccc1,54.5 µM (active),
Nc1ncn([C@H]2C[C@H](O)[C@@H](CO)O2)c(=O)n1,0.0298 µM (active),

# Assay: qHTS assay to identify small molecule antagonists of the androgen receptor (AR) signaling pathway - cell viability counter screen (AID 743033; note: nearly all actives have a fitted effect of over 45% in size)
# Conditions: AR-bla HEK293 viability, CellTiter-Glo luminescence, 16 h; series mostly up to 58.5 µM; activity change, negative = cytotoxicity: at the top concentration
Structure (SMILES),"activity change, negative = cytotoxicity",Potency
O=C1OC(CN2CCOCC2)CN1/N=C/c1ccc([N+](=O)[O-])o1 (centres undefined),-0.806% [at 27 µM] (inactive),
C=CC(=O)OCCOCCOC(=O)C=C,,39.1 µM (active)
CC(COCCO)OCCO (centres undefined),4.7% (inactive),
Cc1cccc(C)c1NC(=O)CN(CC(=O)O)CC(=O)O,1.81% (inactive),
CN(Cc1ccc(C(C)(C)C)cc1)Cc1cccc2ccccc12,,inactive
CCCCC(CC)COC(=O)COc1ccc(Cl)cc1Cl (centres undefined),-2.64% [at 78.9 µM] (inactive),
CNC(=O)CN(CCN(CCN(CC(=O)[O-])CC(=O)NC)CC(=O)[O-])CC(=O)[O-].O.[Gd+3],,inactive
c1ccc(CNCCNCc2ccccc2)cc1,-21.6% (inactive),
CCC(C)c1cc(C(C)(C)C)c(O)c(C(C)(C)C)c1 (centres undefined),0.776% (inactive),
C[C@@H]1C[C@H]2O[C@@]3(O[C@@H]2C(C)(C)O)[C@H](O)[C@@]2(C)[C@@H]4CC[C@H]5C(C)(C)[C@@H](O[C@@H]6OC[C@@H](O)[C@H](O)[C@H]6O)CC[C@@]56C[C@@]46CC[C@]2(C)[C@@H]13,-2.46% (inactive),
CCCCCCCCCCCc1ccccc1,2.94% (inactive),
N=c1ccn2c(n1)O[C@H]1[C@H](O)[C@@H](CO)O[C@H]12,,inactive
Nc1ccccc1S(=O)(=O)c1ccccc1,1.24% (inactive),
CCN(CC)CCOC(=O)C(c1ccccc1)C1CCCCC1 (centres undefined),-13.1% (inactive),
CCCCO,,inactive
O=C(O)C(S)C(S)C(=O)O (centres undefined),3.57% (inactive),
COc1cc(Cl)ccc1Oc1ccc(Cl)cc1Cl,-6.12% (inactive),
COC(C)(C)CCO,4.68% (inactive),
C=C(C)C(=O)OCCO,2.48% [at 78.9 µM] (inactive),
CCCCCCCCCCCCCCCCOS(=O)(=O)O,-7.21% (inactive),
C/C=C/C=C/CO,-0.23% (inactive),
NCC(=O)O,8.71% (inactive),
CCCCc1nc2cccnc2n1Cc1ccc(-c2ccccc2-c2nnn[nH]2)cc1,-16% (inactive),
C=CC(=O)OCCOc1ccccc1,-6.76% (inactive),
COc1ccc(C(=O)Nc2nc3ccccc3c(NCc3ccccc3)c2C#N)cc1,-12.9% (inactive),
O=[N+]([O-])c1cccc(S(=O)(=O)O)c1,-13.3% [at 78.9 µM] (inactive),
